Values joined by “and” are separate entries in the source; they are usually repeats but may differ in a detail not shown here. Equal entries are not always repeated. ± gives the standard deviation of the averaged measurements.
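Further: End-point A600 read in BHI broth at 37 °C with 2% DMSO, inhibition computed as (1 − OD with compound plus ceftriaxone ÷ OD with ceftriaxone only) × 100.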

In this assay the test system is Listeria monocytogenes 10403S. The assay can be described thus: growth inhibition relative to ceftriaxone-alone control; higher = stronger potentiation of ceftriaxone growth inhibition. As to conditions: 10 µM; ceftriaxone 1 ug/ml; 12 h.
On to `CCC(=O)Nc1ccc(C)c(-c2ccc(C(=O)NCC3CC3)cc2)c1`, for which the growth inhibition is -2.46 ± 1.9%. Regarding `COc1ccc2c(Oc3ccc(NC(=O)c4c(C)n(CC(C)(C)O)n(-c5ccccc5)c4=O)nc3)ccnc2c1`, the growth inhibition stood at 28.9 ± 13%.

`Cc1cc(O)cc(C)c1/C=C/c1cncc(-c2nn[nH]n2)c1`: the growth inhibition is -2.34 ± 0.16%. In the case of `COC(=O)c1ccc2c(C(=Nc3ccc(N(C)C(=O)CN4CCN(C)CC4)cc3)c3ccccc3)c(O)[nH]c2c1` [BIBF1120 (Vargatef)] it was 21.6 ± 14%; in that of `COc1ccc(COc2ccc(Cc3cnc(N)nc3N)cc2OC)cc1`, 63.8 ± 9.7%.

On to `CNC(=O)c1cc(Oc2ccc(NC(=O)Nc3cc(C(C)(C)C)nn3-c3ccc4ncccc4c3)c(F)c2)ccn1` [DCC-2036 (Rebastinib)], for which the growth inhibition amounted to 21 ± 0.51%. In the case of `CC(C)(C)c1cc(/C=C(\C#N)C(N)=S)cc(C(C)(C)C)c1O` [Tyrphostin AG 879 (AG 879)] it was 72.8 ± 30%; in that of `FC(F)(F)c1ccc(/C=C/c2nc(COc3ccc(CCCCn4ccnn4)cc3)co2)cc1` [Mubritinib (TAK 165)], 16.1 ± 6.1%; in that of `Nc1nccc(-c2c(-c3ccc(F)cc3)nn3cc(C(F)(F)F)ccc23)n1`, -7.97 ± 19%.

For the compound `O=C(Nc1c[nH]nc1-c1nc2ccc(CN3CCOCC3)cc2[nH]1)NC1CC1`, the growth inhibition stood at 55.7 ± 25%. Take `O=C(NCc1ccccc1)c1csc(Nc2ccncn2)n1` [Thiazovivin]: the growth inhibition is 5.95 ± 11%. For `Fc1ccc(-c2ncn(C3CCNCC3)c2-c2ccnc(Oc3ccccc3)n2)cc1` the value was -4.1 ± 5.5%; for `[O-][S+]1CCN(Cc2ccc(-c3ccc4ncnc(Nc5ccc(OCc6ccccc6)c(Cl)c5)c4c3)o2)CC1`, 2.22 ± 6.4%.

With `COc1cc(Nc2ncc(F)c(Nc3ccc4c(n3)NC(=O)C(C)(C)O4)n2)cc(OC)c1OC`, the growth inhibition was 9.08% and 0.52%. Consider `COC(=O)Nc1nc2ccc(Sc3ccc(NC(=O)Nc4cc(C(F)(F)F)ccc4F)cc3)cc2[nH]1`, for which the growth inhibition is -12.7 ± 13%. `CCCN1CCC(c2ccc(Nc3nc(Nc4cc(F)ccc4C(N)=O)c4cc[nH]c4n3)c(OC)c2)CC1`: the growth inhibition was -8.21 ± 4.5%. As for `O=C1Nc2ccc(-c3cccnc3)cc2C1=Cc1cc(Br)c(O)c(Br)c1`, the growth inhibition came out at 22.1 ± 2.9%.

As to `COc1cc(Nc2ncc(F)c(Nc3ccc4c(n3)N(COP(=O)(O)O)C(=O)C(C)(C)O4)n2)cc(OC)c1OC` [R788 (Fostamatinib)], the growth inhibition was determined as 12.5 ± 9.9%. Regarding `CCc1cccc(NC(=O)Nc2ccc(Oc3ccc4nc(NC(=O)OC)[nH]c4c3)cc2)c1`, the growth inhibition worked out at 9.75 ± 3.1%. Turning to `c1ccc(-c2n[nH]cc2-c2ccnc(-c3ccc(OCCn4ccnc4)cc3)c2)nc1`, the growth inhibition was -3.25 ± 8%.

For the compound `Nc1nc(-c2ccccn2)c(-c2ccc3ncccc3n2)s1`, the growth inhibition was 0.104 ± 3%. Regarding `CC1=C(C(=O)Nc2ccc3[nH]nc(C)c3c2)C(c2ccc(C(F)(F)F)cc2)CC(=O)N1` (stereo not drawn), the growth inhibition was -1.71 ± 13%. With `N#Cc1cccc(Nc2ncc(-c3ccccc3)o2)c1`, the growth inhibition was -4.01 ± 1.7%. Take `NC(=O)c1cc(-c2ccc(F)cc2)cc(-c2ccncc2)c1N`: the growth inhibition is -1.35 ± 1.1%. For `Cn1cc(-c2ccc3nnc(Sc4ccc5ncccc5c4)n3n2)cn1`, the growth inhibition amounted to 18 ± 20%. Turning to `C[C@@H](Oc1cc(-c2cnn(C3CCNCC3)c2)cnc1N)c1c(Cl)ccc(F)c1Cl`, the growth inhibition was found to be 94.9 ± 5.1%.

For `Nc1ccc(C(=O)Nc2cccc(-c3nc(N4CCOCC4)c4oc5ncccc5c4n3)c2)cn1`, the growth inhibition was found to be 31.1 ± 1.6%. In the case of `Cc1ccc(C(=O)Nc2cccc(C(F)(F)F)c2)cc1Nc1nc(-c2cccnc2)nc2c1cnn2C`, the growth inhibition is -1.9 ± 16%.

Consider `CN1CCC(n2cnc(-c3ccc(F)cc3)c2-c2ccnc(NCCO)n2)CC1`, for which the growth inhibition was -2.88 ± 2.5%. In the case of `CCn1cc(-c2ccnc3[nH]c(-c4cccc(CN(C)C)c4)cc23)c(-c2ccc(NC(=O)N(C)C)cc2)n1` it was 26.7 ± 18%; in that of `C#Cc1cccc(Nc2ncnc3ccc(OCCCCNCCS(C)(=O)=O)cc23)c1`, -12 ± 5.6%. Take `CO[C@H]1C[C@@H]2CC[C@@H](C)[C@@](O)(O2)C(=O)C(=O)N2CCCC[C@H]2C(=O)O[C@H]([C@H](C)C[C@@H]2CC[C@@H](OC(=O)C(C)(CO)CO)[C@H](OC)C2)CC(=O)[C@H](C)/C=C(\C)[C@@H](O)[C@@H](OC)C(=O)[C@H](C)C[C@H](C)/C=C/C=C/C=C/1C` [Temsirolimus (Torisel)]: the growth inhibition came to 19.8 ± 59%. In the case of `Fc1ccc(-c2nn3ccccc3c2-c2ccncc2)cc1` it was 20.7 ± 8.6%; in that of `COc1cc2c(cc1Nc1nc(Nc3ccsc3C(N)=O)c3cc[nH]c3n1)N(C(=O)CN(C)C)CCC2(C)C`, -4.89 ± 0.71%; in that of `CCCS(=O)(=O)Nc1ccc(F)c(C(=O)c2c[nH]c3ncc(Cl)cc23)c1F`, 24.2 ± 22%. For `COc1ncc(-c2ccc3nccc(-c4ccnnc4)c3c2)cc1NS(=O)(=O)c1ccc(F)cc1F` the value was 12.8 ± 7.8%; for `CC(=O)Nc1cccc(-n2c(=O)n(C3CC3)c(=O)c3c(Nc4ccc(I)cc4F)n(C)c(=O)c(C)c32)c1`, 31.3 ± 12%. For `COc1ccc(-c2nn3ncccc3c2-c2ccnc(Nc3ccc(Cl)c(C(F)(F)F)c3)n2)cc1` the value was -8.69 ± 0.94%.

The values are drawn from the supplement of paper PMC5641865, “A screen for kinase inhibitors identifies antimicrobial imidazopyridine aminofurazans as specific inhibitors of the Listeria monocytogenes PASTA kinase PrkA” (The Journal of Biological Chemistry, 2017).
